Out of some 53,000 sequences screened, about 3,700 (7%) were called active.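 The calls were made as follows: active = gene knockdowns whose robust z-score for IL-1 alpha signal is at least 2 or at most -2, so actives lie on both sides; inactive = the rest.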 Only a selection was taken, and actives are over-represented in it overall.

This experiment in a line: Components of the Cytosolic LPS Sensing Pathway: Gene Identification via Genome-wide siRNA Screen.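 Also: robust z of the log signal after scaling to non-targeting control siRNA wells of the plate.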 The following applies: RAW264.7 macrophages, IL-1a HTRF, actives lie on both sides, screened at 100 nM (by protocol), cells primed 5 h with Pam3CSK4 first. The essentials: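 RAW264.7; siRNA 100 nM final, RNAiMAX, 48h 37 degrees C; Pam3CSK4 5 h; LipidA + TransIT-TKO 24 h; IL-1a HTRF; CellTiter-Glo viability; robust z vs negative-control median.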
(Time-resolved FRET reads energy transfer from a long-lived donor to a nearby acceptor.)
Consider CCACUUAAAAUUCAUUCCUTT against Arl6ip1, for which the z-score is -0.21 (inactive).

On to GGAGAAAAGCUGUAUACACTT against Tmem177, for which the z-score was 1.22 (inactive).

For GGAAGUUAGUUUCGUUUUATT against Rprd1b, the z-score is 2.03 (active).

As for GGUCAAGUAUCUGAGAAAATT against Selenoh, the z-score is 0.154 (inactive).

Consider GGCCAAGCACGAUAAAUACTT against Stub1, for which the z-score is -1.08 (inactive).

As to GGCAAAUGUGGCCGUGUUUTT against Ccne1, the z-score is 0.175 (inactive).

For the sequence CGACAAUACUCUCUUCAAGTT against Fst, the z-score is 0.691 (inactive).

With GGUGGAGAUCCGAAAGCAUTT against Ltk, the z-score was 0.597 (inactive).

For the sequence GGGCCUUUAGUCCUCAAAGTT against Psmg3, the z-score is 0.387 (inactive).

On to GGAUCUUUACUGCUUUGUGTT against Picalm, for which the z-score was 2.42 (active).

For the sequence CCAUGUCAAACACCUUAGUTT against Crebzf, the z-score is 1.26 (inactive).

Take GGUGUGGUCAUUCCAAAUGTT against Ms4a8a: the z-score is 0.042 (inactive).

With CCAUGGGAUAUGAUUUACATT against Phf11a, the z-score was 3.49 (active).

Regarding GGUGUCUUUUUUUACAAGATT against Tnfsf11, the z-score is 0.233 (inactive).

As to GGAUGUUGGCAGCCGAACATT against St3gal2, the z-score was -0.684 (inactive).

CCGCUGUUUUCAACUGUGCTT against Asb10: the z-score is -0.773 (inactive).

Consider GGAUGUUGUUUAUCGAGGATT against Med21, for which the z-score is -0.572 (inactive).

On to GGCGAAGAUUGAAAAAUGCTT against Ube3c, for which the z-score is -0.407 (inactive).

For the sequence “GGUGCUUGGGAAUUUUGAUTT against Gpsm2”, the z-score is 2.31 (active).

Turning to GCCUUGUUACAAAUAGUCGTT against Tcf12, the z-score was 0.266 (inactive).

In the case of GGUUAUUACCCAGUUCACGTT against Pramel1, the z-score was -0.668 (inactive).

Take GCCAUUAACUAUGGGACCUTT against Lck: the z-score was -0.0729 (inactive).

As to GCCUAUUGGCCUGAUAUGUTT against Gpr141b, the z-score is 0.173 (inactive).

For the sequence CCUUGGCCAAUCUCCACAATT against Ptpmt1, the z-score is -0.485 (inactive).

On to GGAGAUGAAGUGGACAGACTT against Anapc13, for which the z-score is 1.02 (inactive).

Consider GGGUUUGAGUGCUGUGAAGTT against Ap4s1, for which the z-score is -2.66 (active).

For GGGACAUGAGUAACUGAUGTT against Dhx8, the z-score was -0.908 (inactive).

Regarding GGUACUCGAAUCUGACCUCTT against Nqo1, the z-score was 2.04 (active).

Consider GGGAGCUCCAUUUAAAUUATT against Cnot6, for which the z-score is -0.516 (inactive).

Turning to GCGAAUCUCCUCCUAGUGATT against Arhgap28, the z-score is -0.0218 (inactive).

On to GGAAUUGUUAAUUGUGGGATT against Stau2, for which the z-score was -2.25 (active).

With GGUCAGUAUCAGAAUGAUCTT against Rft1, the z-score is -0.831 (inactive).

On to GGAACUGACAGCUAUGAACTT against Atp6v1d, for which the z-score is -0.845 (inactive).

As to CCCACUGCCAAGUACAAUGTT against Dmwd, the z-score was 1.44 (inactive).

GGACCAGGUUUGUUUUUUATT against Stom: the z-score was 1.03 (inactive).

For the sequence GGAUGUUCUCAAACUACAATT against Kdm1b, the z-score was 0.702 (inactive).

Regarding GGUUAUCUUCUUGACAGAATT against Nmur2, the z-score was 1.42 (inactive).

Turning to GGCAUCACAGAAGGUUUAUTT against Rock2, the z-score is 4.17 (active).

With GCUCAGAUUUGCUUUAUGATT against Ube2r2, the z-score was 0.367 (inactive).

In the case of CGAGCAAAUCUCAUUCAAGTT against Oxgr1, the z-score is 3.07 (active).

For the sequence GGUGUCAACCAGUUGUUUUTT against Nr2c1, the z-score is -1.2 (inactive).

As to GGCAUUGUAACCCUUGUAATT against Zscan26, the z-score was -0.684 (inactive).

On to GCACCCUACCUGCUAAUGUTT against Slitrk1, for which the z-score was 3.59 (active).

In the case of GCUAUACGAAGACUUCAGCTT against Hdhd3, the z-score was 0.972 (inactive).

Turning to GGUUAUAUGCAGAGGAACUTT against Arid1a, the z-score was -0.436 (inactive).

Consider GGAUUUGUAAGACUAAUCUTT against Xdh, for which the z-score was 0.00453 (inactive).

GAAAUUCUUCCAGUGGAAGTT against Lrp2bp: the z-score was 0.958 (inactive).

GCCAAGAUGGUUAAAUACCTT against Ankrd34b: the z-score is -1.64 (inactive).

GCCCAAAUGAGACUACUUUTT against Ces1e: the z-score is -1.24 (inactive).

Turning to GGUUGUUUCCAGUAUUCUGTT against Apc2, the z-score is 1.18 (inactive).

Turning to GGCUGGGAAUUUUACAGUATT against Gpr3, the z-score is 3.98 (active).

Take GGACGGCAGAAAGCAUUUATT against Olfr317: the z-score is 0.693 (inactive).

As to GGAAAGAGGGAAACUAAUUTT against Abhd17a, the z-score is -0.694 (inactive).

With GUACCUGAAUUGCUACCGATT against Ly6g5c, the z-score is 0.8 (inactive).

As to GGCUUCCUCAUCGAUAUAATT against Ccnh, the z-score is 0.21 (inactive).

Take CGGUGUUUGAAAUCGUGCATT against Dgcr6: the z-score is 0.533 (inactive).

With GCCCUCUUAUCUGAAUAAUTT against Stk17b, the z-score is 2.19 (active).

With GGACUUCUUAACCGCCCUGTT against Sirt5, the z-score is 0.355 (inactive).

In the case of GCAGAAUGUCACUAAGUGCTT against Sdcbp2, the z-score is 0.271 (inactive).

Regarding GGGAAUUUAAUUUUUCGUGTT against Sfn, the z-score was -0.642 (inactive).

Consider GGAAAAUGAGAUCAUGCCCTT against Sdf4, for which the z-score was -0.488 (inactive).

For the sequence CGUACCAGAUGAGCUAAGUTT against Zfp513, the z-score was 2.56 (active).

Consider GGAUUUUUACAGAGACAUGTT against Actr6, for which the z-score is -0.821 (inactive).

GCUCUAAACAUGAUUCAAGTT against Akap9: the z-score was 1.17 (inactive).

GGAAAGCUUGGACAUUAAGTT against Rps6kc1: the z-score was -0.0887 (inactive).

For the sequence GCUGGAAUACGUUGAUAUATT against Kcnab3, the z-score is 3.68 (active).

As to CCCUAAGGUGGCAGAAAUCTT against Atp1a2, the z-score was -1.49 (inactive).

Take GGCUGUAUGUAUAUAGUCCTT against Snrpb: the z-score is -2.41 (active).

With GCUGACCUUUGUAAGUUAUTT against Ttc17, the z-score is -0.369 (inactive).

GGAUAAUCAUUCUUGUCACTT against Ptgfr: the z-score is -0.736 (inactive).

Turning to GGUUGUCAAGAAAUUACCCTT against Marchf10, the z-score was 2.14 (active).

Consider CGCAAUUCAGGUACCAAAUTT against Ndufv1, for which the z-score is -0.0623 (inactive).

Regarding GGAUGAGUUUGACAAGCUGTT against Rhou, the z-score was -0.735 (inactive).

On to GGGACCAGAUGAAGAAGGATT against Coq4, for which the z-score was 0.267 (inactive).

With CCCAGAACGGGAUGAUUCUTT against Trex2, the z-score is 2.77 (active).

Turning to GGUAUUAGAAGAUAAUGACTT against Akt3, the z-score is -1.12 (inactive).

In the case of “GGAGCUAAACCAAUGGCAATT against Txndc15”, the z-score is 0.479 (inactive).

Consider GCACUUAUGGUUUAGAUGUTT against Prdm8, for which the z-score was -0.127 (inactive).

In the case of GGGCCACUUUCCAAUUCAATT against Tectb, the z-score was 0.817 (inactive).

With GGUGUGGAACGACAAACAGTT against Pla2g4f, the z-score is -2.8 (active).

In the case of GAGACAAUGCAGCAAAAUCTT against Gm839, the z-score is -1.13 (inactive).

As for GGGUUAAUGCAGCUCACGUTT against Lrrtm1, the z-score is 0.425 (inactive).

In the case of GGGAACAAGUUGAGCUACUTT against Ebp, the z-score was -0.0574 (inactive).

For GGGACAUGUUUUGAUAAAGTT against Yy1, the z-score was -0.591 (inactive).

As for CGUGCUGUAUGGCAAAGUUTT against Bst1, the z-score is 0.563 (inactive).

With CCCUGAAGUUUAUGCAACATT against Ttyh2, the z-score is -3.02 (active).

On to GGAUAAUUCACAGUUCAAATT against Tlk1, for which the z-score was 1.14 (inactive).

As for GGGUGAAAAUGGCAUUGUUTT against Col1a2, the z-score is 0.56 (inactive).

GGUUGAAACGAGUUUUGAATT against Zbtb5: the z-score is 0.00556 (inactive).

As for GGAAGAUGCACAUCUGGACTT against Enoph1, the z-score was -0.55 (inactive).

Take GCCUAGACCUAAGCAUAGCTT against Prpmp5: the z-score is 0.228 (inactive).

With GGAGACAGAAUUCAAAACUTT against P2ry1, the z-score was 0.0725 (inactive).

On to GGAUAGCAAAUUCAUCACATT against Ptprg, for which the z-score is -0.214 (inactive).

As to CCUCUUCGGGAAAAUUCUATT against Dao, the z-score is -0.083 (inactive).

As for GCAGGACAAGGACAACACUTT against Dyrk2, the z-score is -2.1 (active).

Consider CGCAGACAGAGACAACCUGTT against Casp6, for which the z-score was -0.73 (inactive).

Consider GGAGGAUUCCCUCUAUAUUTT against Slc33a1, for which the z-score is 0.118 (inactive).

Take GGAAAAGGAGGUGGUACUGTT against Acan: the z-score is 0.743 (inactive).

As for GGCCAGACCUUUGUGAAUGTT against Ctse, the z-score is -1.96 (inactive).

For GCCGGAAUCCUGUGGAAUCTT against Kat14, the z-score was 6.46 (active).

Take GGGAAUUUGCUCCUGAAAGTT against Pcdhb6: the z-score is -0.936 (inactive).

On to GGUCUCCCUUCAGUAUGAGTT against Cela3b, for which the z-score is -0.602 (inactive).

As for GGGAAUUGCCUCAGCUAAGTT against Men1, the z-score was 2.95 (active).

As to GUGCAACGUGAGCAAUACGTT against Selenbp2, the z-score is -0.417 (inactive).

As for GGAAUCUAUGAACAUGUUUTT against Pcdh12, the z-score was -0.433 (inactive).

Consider GGCUAAGACCAAAACUUUATT against Cyp4f13, for which the z-score is 0.772 (inactive).

For CCCUUACAACUCAAGUAUCTT against Lrig3, the z-score was 2.1 (active).

Consider GGCCAUUGAUCAAGACAAGTT against Glyat, for which the z-score is 1.66 (inactive).

The values above are taken from PubChem BioAssay AID1508600 (Functional Genomics Laboratory (NCATS/FGL), 2020).
